# Data from PubChem BioAssay (NCATS).
# Records with an inconclusive call do not appear. Values without a mark were called inactive. Active and inactive are the calls of the source. Calls come from the whole dose curve; as a rule, active = well fitted cell-killing curve with a large enough effect; inconclusive = small, poorly fitted or top-dose-only effect, or effect the other way; inactive = no such curve, though single readings can be large or run the other way.
# Test: Quantitative High-Throughput drug screen in 47 multiple myeloma cell lines against the NCATS MIPE library collection: KMS28BM_JCRB cell viability assay (AID 1919874); note: nearly all actives have a fitted effect of over 35% in size
# Conditions: CellTiter-Glo ATP, 48 h; series mostly up to 45.8 µM; viability, % of control: at the top concentration
# Procedure, shortened: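 qHTS format: cells plated (500/well), pin-dosed with MIPE 4.0 compounds, kept 48 h at 37 °C. Readout was CellTiter-Glo luminescence, median RLU.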
# Potency is the fitted concentration of half-maximal effect.
Compound,Potency,"viability, % of control"
COc1cc2nc(N3CCN(C(=O)C4COc5ccccc5O4)CC3)nc(N)c2cc1OC (stereo unspecified),16.6 µM (active),–
C[C@@H]1CC(=O)NN=C1c1ccc(NN=C(C#N)C#N)cc1,23.5 µM (active),–
CCC1(C)CC(=O)NC1=O (stereo unspecified),–,105%
CC(=O)OCC(CCn1cnc2cnc(N)nc21)COC(C)=O,–,108%
COc1cc2nc(N3CCN(C(=O)c4ccco4)CC3)nc(N)c2cc1OC,10.5 µM (active),–
CC(C)NCC(O)c1ccc(O)c(O)c1 (stereo unspecified),7.43 µM (active),–
CCOC(=O)c1ncn2c1CN(C)C(=O)c1cc(F)ccc1-2,–,129%
CN1C2CCC1CC(OC(=O)C(CO)c1ccccc1)C2 (stereo unspecified),–,109%
Cn1c(=O)c2c(ncn2C)n(C)c1=O,–,123%
CN(C)CCOC(c1ccccc1)c1ccccc1,5.9 µM (active),–
O=c1c(O)c(-c2ccc(O)c(O)c2)oc2cc(O)cc(O)c12,–,94.4%
